# D1 ag = Allosteric Agonists of the Human D1 Dopamine Receptor: qHTS. D(1A) dopamine receptor (Homo sapiens), P21728. HEK293 T-REx D1 cells, calcium flux, agonist mode. activation, % at 2 µM. actives 1% (n = 360,000); in the data active = activation above about 30%
# Target sequence (P21728 whole entry, looked up): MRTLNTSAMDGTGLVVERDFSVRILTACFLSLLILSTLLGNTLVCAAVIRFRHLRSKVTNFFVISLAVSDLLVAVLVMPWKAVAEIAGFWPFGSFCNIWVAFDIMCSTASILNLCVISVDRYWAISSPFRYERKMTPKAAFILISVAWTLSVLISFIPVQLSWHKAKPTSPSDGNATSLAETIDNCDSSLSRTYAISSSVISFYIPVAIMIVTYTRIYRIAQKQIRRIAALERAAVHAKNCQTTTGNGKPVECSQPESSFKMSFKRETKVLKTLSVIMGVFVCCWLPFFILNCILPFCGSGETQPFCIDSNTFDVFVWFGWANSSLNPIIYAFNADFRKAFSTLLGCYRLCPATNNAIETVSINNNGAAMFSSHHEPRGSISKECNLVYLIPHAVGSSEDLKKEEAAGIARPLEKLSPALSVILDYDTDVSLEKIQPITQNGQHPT
#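 Agonism was scored from calcium flux recorded over 180 s (1 read/s) after pintool compound addition, following a 10-cycle baseline. Cells were inducible force-coupled HEK293 TREx D1, plated overnight at 30 C and loaded with no-wash calcium dye.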
# D3 antag = qHTS of D3 Dopamine Receptor Antagonist: qHTS; D(3) dopamine receptor (Homo sapiens), P35462; D3R cells, DiscoveRx beta-arrestin luminescence, antagonist mode; hits give low values; max response, negative = inhibition, %; actives 2.5% (n = 360,000); AID 652054, 2013; in the data active = max response below about -50%; inconclusive = no clear call, values can overlap the other calls
#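 Cells expressing the human receptor were seeded at 1500 cells/well, incubated overnight at 37 degrees C in 5% CO2, then exposed to library compounds with dopamine controls for 90 minutes at 37 degrees C before luminescent detection.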
# D1 antagonist = Antagonist of Human D 1 Dopamine Receptor: qHTS; D(1A) dopamine receptor (Homo sapiens), P21728; HEK293 TREx D1 cells, calcium flux, dopamine EC80; hits give low values; activity change, negative = inhibition, % at 10 µM; actives 3.2% (n = 360,000); AID 504652, 2011; in the data active = activity change below about -30%
#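 Tetracycline-induced HEK293 T-REx cells with force-coupled D1 receptor were loaded with a no-wash calcium dye. Compound was added after a 10 s baseline and read kinetically for 180 s; EC80 dopamine was then added and calcium flux followed another 180 s.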
# D1 PAM = Potentiators of Human D1 Dopamine Receptor: qHTS | potentiation, % at 10 µM | actives 0.036% (n = 360,000) | D(1A) dopamine receptor (Homo sapiens), P21728 | HEK293 TREx D1 cells, calcium flux, dopamine EC20 potentiation; in the data active = potentiation above about 30%
# DRD3 agonist = qHTS of D3 Dopamine Receptor Agonist: qHTS. D3R DiscoveRx beta-arrestin cells, luminescence, 90 min. max activation, %. actives 0.58% (n = 410,000); in the data active = max activation above about 30%
#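 Agonist mode: compounds and dopamine controls were applied to plated cells for 90 min at 37 degrees C after an overnight attachment at 1500 cells/well. Luminescent read-out followed 30 - 60 minutes at room temperature with DiscoveRx detection reagent.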
# Hits are given with their value; 0 = inactive; ? = inconclusive; - = not tested or not shown. Sampled rows, rich in hits. Any-hit rate of the full collection: about 6%.
SMILES,D1 ag,D3 antag,D1 antagonist,D1 PAM,DRD3 agonist
Cc1ccc(NC2=C(Cl)C(=O)OC2OC(=O)c2ccccc2)c(C)c1 (configuration not stated),0,0,-50.6,0,0
COc1ccccc1C(=O)NCCC(=O)NCCC12CC3CC(CC(C3)C1)C2,0,0,-30.5,0,0
Cc1ccc(NC(=O)CC(C)S(=O)(=O)c2ccc3c(c2)NC(=O)CO3)c(C)c1 (configuration not stated),0,-,0,0,0
N#Cc1nc(Cc2ccccc2)oc1NCc1ccccc1Cl,0,?,-36.7,0,0
COc1cc(NC(=O)c2ccccc2)c(OC)cc1Cl,0,0,0,0,0
CCCOc1ccc(NC(=O)CC2C(=O)N(c3ccc(C)cc3)C(=O)N2C(C)C)cc1 (configuration not stated),0,-,0,0,0
COc1ccc(NC(=O)CCCC(=O)O)cc1Cl,0,-50,0,0,0
COc1ccc(C(=O)C2CCCN(Cc3cn[nH]c3-c3ccc(F)cc3)C2)cc1OC (configuration not stated),0,0,0,0,0
CCOc1cc(/C=C2\SC(=O)N(CC(=O)Nc3ccccc3F)C2=O)cc([N+](=O)[O-])c1O,0,0,0,0,0
Fc1ccc(F)c(CNc2ncnc3cc(Cl)ccc23)c1,0,0,-30,0,0
O=C(NCCN1CCN(c2ccccc2)CC1)c1cccc(Cl)c1,0,-56,0,0,0
O=C1c2ccccc2NC(c2ccc(O)cc2)N1c1ccccc1 (configuration not stated),0,0,-75,0,0
CN1CCN(C(c2ccccn2)c2cc(Cl)c3cccnc3c2O)CC1 (configuration not stated),0,-126,0,0,0
COc1cccc(Nc2nc(-c3sc(C)nc3C)cs2)c1,0,0,0,0,0
CCc1ccc(-c2cn3c(n2)SCC3)cc1,0,0,-85.5,0,0
O=C(Nc1ccc(Cl)c(Cl)c1)Nc1ccc(Br)cc1F,0,0,0,0,0
CCCCN(CC(=O)NC1CCCC1)C(=O)C(=O)Nc1ccc2c(c1)OCCO2,0,0,-36.2,0,0
CC(C)(C)OC(=O)NCc1ccc(CNC(=O)c2[nH]cnc2C(=O)NCC(=O)OCc2ccccc2)cc1,0,0,0,0,43
O=S1(=O)[C@H]2C[C@@H]3C=C[C@@]2(CN1Cc1cccc(Cl)c1)O3,0,0,0,0,0
CCc1ccc(C(=O)c2cn(CC(=O)Nc3cccc(OC)c3)c3ccc(OC)cc3c2=O)cc1,0,-,0,0,0
Cc1cccc(C)c1NC(=O)NCCCN1CCN(c2ccccc2)CC1,0,?,-36,0,38
CCOc1ccc(-n2c(=O)c3c4c(sc3n(CC(=O)NC(C)CC)c2=O)CCCC4)cc1 (configuration not stated),0,-,0,0,0
CN(CC(=O)Nc1ccc([N+](=O)[O-])cc1Br)Cc1c(F)cccc1Cl,0,0,-32,0,0
COC(=O)C(C)Sc1nnc2cc(C)c3cc(C)cc(C)c3n12 (configuration not stated),0,-,0,0,0
Cc1[nH]c2ccc(C(=O)NCCc3ccccc3Cl)cc2c1C,0,-,0,0,0
SMILES,D1 ag,D3 antag,D1 antagonist,D1 PAM,DRD3 agonist
COc1ccc(CCNc2ncnc3c2c(-c2ccccc2)cn3-c2ccc(Cl)cc2)cc1OC,0,-,0,0,0
O=C(NCC1COc2ccccc2O1)c1ccc(Cl)cc1 (configuration not stated),0,0,0,0,0
Cc1ccc2cccc(NC(=O)c3ccc(-c4cc(Cl)ccc4Cl)o3)c2n1,0,-,0,0,0
CCN1CCCC1CNC(=O)c1cc2ccc(OC)cc2[nH]1 (configuration not stated),0,0,0,0,0
Cc1cccc(C)c1N1CCN(CCn2c(=S)[nH]c3ccccc3c2=O)CC1,0,-68.8,0,0,0
CC1CCN(S(=O)(=O)c2ccc3c(c2)oc(=O)n3CC(=O)NCc2ccc(F)cc2)CC1,87,-,-57,0,0
COC(=O)c1ccc(NC(=O)CN2C(=O)C3C4C=CC(C4)C3C2=O)cc1 (configuration not stated),0,0,0,0,0
O=c1[nH]cnc2scc(C3COc4ccccc4O3)c12 (configuration not stated),47,0,0,0,0
O=C(O)c1ccc(CNCc2c(Cl)cccc2Cl)cc1,0,0,-51,0,0
CC(=O)c1cc(NC(=O)c2ccc(Cl)cc2)c(=O)oc1/C=C/N(C)C,108,-72,0,0,0
CC(C)C(=O)Nc1nnc(SCC(=O)Nc2ccc3c(c2)OCO3)s1,0,0,-40.7,0,0
Cc1ccc(C)c(NC(=O)Cn2c(=O)n(Cc3ccc4c(c3)OCO4)c(=O)c3ccc(C(=O)NC4CCCCC4)cc32)c1,0,-,0,0,0
COc1ccccc1C(=O)NCCn1cc(SCc2ccc(C)cc2)c2ccccc21,0,-,0,0,0
COc1cc(NC(=O)c2cccnc2)c(OC)cc1NC(=O)c1ccc(Br)cc1,0,0,0,0,121
CCCOC(=O)c1ccc(Oc2cn[nH]c2-c2ccc(OCC)cc2O)cc1,0,0,0,0,0
COC(=O)CNC(=O)c1cccc(F)c1,0,0,0,0,0
CN1CCN(c2ccc(S(=O)(=O)N3CCCCC3)cc2NC(=O)CCc2ccccc2)CC1,33,0,0,-,0
CC(C)CNC(=O)c1cccc(NC(=O)CSc2ccc(Cl)cc2)c1,0,0,0,0,0
CCc1nc2ccc(C(=O)N(C)Cc3ccccc3)cn2c1N(CC)Cc1cccc(Br)c1,-,0,-,-,0
O=C(CC1C(=O)N(c2ccccc2)C(=O)N1CCc1cccs1)Nc1ccc(Cl)cc1 (configuration not stated),0,-,0,0,0
CCOc1ccc(CN2CCCC(CO)(Cc3ccc(F)cc3)C2)cc1 (configuration not stated),0,0,0,0,0
O=S(=O)(c1ccc(OCc2nc3ccccc3s2)c(Cl)c1)N1CCOCC1,0,-76,0,0,0
O=C(Nc1ccc(N2CCOCC2)cc1)C1(c2ccc(Cl)cc2)CCC1,43.2,0,0,0,0
CCOc1ccccc1N1CCN(Cc2cn[nH]c2-c2ccc(F)cc2)CC1,43,-84,0,0,0
c1ccc(-c2ccccc2OCCCN2CCCCC2)cc1,0,0,-54,0,0
SMILES,D1 ag,D3 antag,D1 antagonist,D1 PAM,DRD3 agonist
Cc1cccc(-c2noc(CN(C)C(=O)c3ccc4c(c3)OCO4)n2)c1,0,0,0,0,0
Cc1cc(C)c2c(=O)cc(C(=O)NCc3ccccc3)oc2c1,0,-52.8,0,0,0
O=C(CN1CCCCC1)N1CCc2ccccc21,0,-86,0,0,0
CC(C)n1cc(/C=C2/NC(=O)N(c3cccc(Cl)c3)C2=O)c2ccccc21,0,0,-53,0,0
CCCCNC(=O)CC1Nc2cc(C)c(C)cc2NC1=O (configuration not stated),0,-,0,0,0
CCN(CC(=O)Nc1ccccc1C(F)(F)F)C(=O)CCS(=O)(=O)c1ccc(Cl)cc1,0,0,-30,0,0
